From PubChem BioAssay (NCATS)
Records with an inconclusive call do not appear. Where a call stands in place of a potency, no number is given. Calls of active or inactive are those of the source. Unless noted, calls come from the whole dose curve; as a rule, active = well fitted curve in the direction sought with a large enough effect; inconclusive = small, poorly fitted or top-dose-only effect, or another doubt; inactive = no such curve, though single readings can be large; an effect the other way counts as inactive or inconclusive.

Assays:
[1] = target: Alpha-galactosidase A (Homo sapiens) (UniProt P06280); assay: Counterscreen for Glucocerebrosidase Inhibitors: qHTS Assay for Human alpha-Galactosidase at pH 4.5 (AID 992)
Sequence of Alpha-galactosidase A (Homo sapiens) (P06280 whole entry, looked up): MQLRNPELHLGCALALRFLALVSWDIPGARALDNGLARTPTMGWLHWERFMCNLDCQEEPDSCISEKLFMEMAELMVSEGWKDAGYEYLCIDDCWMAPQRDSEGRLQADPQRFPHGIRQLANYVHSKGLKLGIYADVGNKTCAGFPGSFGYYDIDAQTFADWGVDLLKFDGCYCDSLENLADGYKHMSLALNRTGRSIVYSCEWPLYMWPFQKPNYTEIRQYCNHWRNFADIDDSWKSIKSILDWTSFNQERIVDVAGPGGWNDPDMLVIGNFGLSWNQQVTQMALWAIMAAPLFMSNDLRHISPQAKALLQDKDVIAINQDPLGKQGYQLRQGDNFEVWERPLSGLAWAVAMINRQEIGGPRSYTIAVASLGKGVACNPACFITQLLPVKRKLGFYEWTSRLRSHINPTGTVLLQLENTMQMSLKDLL
Method in brief: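 Citrate buffer pH 4.5, Tween-20 0.005%. Enzyme 2 nM, substrate 80 uM, 20 min RT. Stop pH 10. Fluorescence Ex 365/Em 440. AC50 by Hill fit.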

[2] = target: alpha-glucosidase (Oryza sativa, rice) (UniProt Q653V4); assay: Counterscreen for Glucocerebrosidase Inhibitors: qHTS Assay for Rice alpha-Glucosidase at pH 5.0 (AID 997)
Method in brief: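 Endpoint fluorogenic assay at pH 5.0: compounds (0.7 nM to 77 uM) titrated against 4 nM rice enzyme and 400 uM 4-MU-alpha-glucoside for 20 min at room temperature; NaOH/glycine stop, read ex 365/em 440 nm, Hill-fitted AC50.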

[3] = target: Alpha-galactosidase (Coffea arabica) (UniProt Q42656); assay: Counterscreen for Glucocerebrosidase Inhibitors: qHTS Assay for Coffee Bean alpha-Galactosidase at pH 5.9 (AID 998)
Sequence of Alpha-galactosidase (Coffea arabica) (Q42656 whole entry, looked up): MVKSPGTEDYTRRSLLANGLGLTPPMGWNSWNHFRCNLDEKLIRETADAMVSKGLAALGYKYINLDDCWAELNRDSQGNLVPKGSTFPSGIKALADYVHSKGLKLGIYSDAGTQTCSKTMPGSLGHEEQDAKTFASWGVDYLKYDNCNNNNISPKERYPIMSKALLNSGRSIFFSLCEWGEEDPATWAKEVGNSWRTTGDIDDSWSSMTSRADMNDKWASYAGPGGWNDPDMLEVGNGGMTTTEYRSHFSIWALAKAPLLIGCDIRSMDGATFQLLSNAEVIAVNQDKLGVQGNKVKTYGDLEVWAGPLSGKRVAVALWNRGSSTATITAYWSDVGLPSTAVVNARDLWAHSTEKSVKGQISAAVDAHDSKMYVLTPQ
Method in brief: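 Fluorogenic 4-MU substrate hydrolysis, 80 uM substrate and 2 nM coffee bean alpha-galactosidase, pH 5.9 citrate buffer, 20 min at room temperature, then NaOH/glycine stop. Titration 0.7 nM–77 uM, normalized to no-enzyme and enzyme controls, AC50 via Hill equation.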

[4] = target: DNA repair nuclease/redox regulator APEX1 (Homo sapiens) (UniProt P27695); assay: qHTS Validation Assay for Inhibitors of the Human Apurinic/apyrimidinic Endonuclease 1 (APE1) (AID 1705; note: potency is the fitted concentration of half-maximal effect;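 for activity change, negative = inhibition: TAMRA fluorescence gain over two minutes as APE1 cuts a quenched THF abasic duplex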)
Sequence of DNA repair nuclease/redox regulator APEX1 (Homo sapiens) (P27695 whole entry, looked up): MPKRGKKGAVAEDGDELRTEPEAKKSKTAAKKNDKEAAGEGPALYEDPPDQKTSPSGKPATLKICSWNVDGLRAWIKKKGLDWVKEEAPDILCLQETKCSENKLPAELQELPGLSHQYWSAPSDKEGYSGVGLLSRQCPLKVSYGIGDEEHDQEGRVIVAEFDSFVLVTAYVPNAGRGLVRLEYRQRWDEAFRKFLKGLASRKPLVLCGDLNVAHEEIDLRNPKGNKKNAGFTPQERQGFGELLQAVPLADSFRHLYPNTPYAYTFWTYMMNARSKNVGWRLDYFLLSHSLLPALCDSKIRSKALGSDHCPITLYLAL
Method in brief: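 Read-out: TAMRA fluorescence (525 nm ex, 598 nm em) from cleavage of a quenched THF abasic-site duplex, 50 nM final; activity taken as intensity change between third and first of three reads 60 s apart.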

[5] = Counterscreen for APE1 Inhibitors: Fluorescent Dye Displacement Validation Assay (AID 1707)
Method in brief: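 Signal: ThO fluorescence (ex 480 nm/em 540 nm) on binding 50 nM dsDNA; displacement by test compound reduces it. Conditions: 250 nM dye, 50 mM Tris-HCl pH7.5, 2 mM MgCl2, 50mM NaCl, 0.01% Tween-20.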

[6] = target: Endonuclease 4 (Escherichia coli (strain K12)) (UniProt P0A6C1); assay: Counterscreen for APE1 Inhibitors: qHTS Validation Assay for Inhibitors of Endonuclease IV (AID 1708)
Method in brief: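 Incision of a double-stranded 50 nM TAMRA/BHQ-2 abasic substrate was followed kinetically (525/598 nm, reads every 60 s) after 15 min enzyme–compound preincubation with 2 nM EndoIV in pH 7.5 Tris buffer with MgCl2, DTT and Tween-20; concentration-response format.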

[7] = qHTS for differential inhibitors of proliferation of Plasmodium falciparum line 7G8 (AID 1815);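 note: potency is the fitted concentration of half-maximal effect; parasite growth measured after three days of incubation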
[8] = qHTS for differential inhibitors of proliferation of Plasmodium falciparum line GB4 (AID 1816); conditions: Potency: Plasmodium falciparum GB4 proliferation inhibition;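 note: parasite growth measured after 72 h incubation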; note: potency is the fitted concentration of half-maximal effect
[9] = qHTS for differential inhibitors of proliferation of Plasmodium falciparum line 3D7 (AID 1876); note: potency is the fitted concentration of half-maximal effect
[10] = qHTS for differential inhibitors of proliferation of Plasmodium falciparum line D10 (AID 1877);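 note: parasites grown with compound for 72 h before DNA staining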; note: potency is the fitted concentration of half-maximal effect
[11] = qHTS for differential inhibitors of proliferation of Plasmodium falciparum line Dd2 (AID 1882); conditions: Potency: Plasmodium falciparum Dd2 proliferation inhibition; note: nearly all actives have a fitted effect of over 65% in size; note: potency is the fitted concentration of half-maximal effect
Method in brief: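 SYBR Green DNA fluorescence (ex 485, em 535 nm) after overnight lysis quantifies parasite growth; compound exposure lasted 72 h at 37 C on infected red cells at 2.5% hematocrit, 0.3% parasitemia (final). Artemisinin 0.29 uM and vehicle wells define normalization.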

[12] = qHTS for differential inhibitors of proliferation of Plasmodium falciparum line W2 (AID 1883); conditions: Potency: Plasmodium falciparum W2 proliferation inhibition;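 note: potency is the fitted concentration of half-maximal effect; parasites grown with compound for 72 h before lysis and staining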
[13] = qHTS for differential inhibitors of proliferation of Plasmodium falciparum line HB3 (AID 1886); conditions: Potency: Plasmodium falciparum HB3 proliferation inhibition;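 note: parasites grown with compound for 72 h before SYBR Green readout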; note: potency is the fitted concentration of half-maximal effect
[14] = Validation of Assay for Modulators of Lamin A Splicing (AID 1459; active = well fitted curve in the direction sought with a large enough effect in the signal ratio; the % refers to the signal ratio;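 note: cells exposed to compound for two days before reading; ratio rise marks activators and ratio drop marks inhibitors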)
Method in brief: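 Readout: ratio of GFP (500-530 nm) to RFP (575-640 nm) total object intensity by 488 nm laser-scanning cytometry after 48 hrs. Cells were HeLa S3 clones carrying lamin A-EGFP minigene plus DsRed2 viability reporter; vehicle 0.5% DMSO final.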

[15] = target: Ferritin light chain (Equus caballus) (UniProt P02791); assay: qHTS Validation Assay for Identification of Novel General Anesthetics (AID 2323)
Sequence of Ferritin light chain (Equus caballus) (P02791 2-175 limits assumed): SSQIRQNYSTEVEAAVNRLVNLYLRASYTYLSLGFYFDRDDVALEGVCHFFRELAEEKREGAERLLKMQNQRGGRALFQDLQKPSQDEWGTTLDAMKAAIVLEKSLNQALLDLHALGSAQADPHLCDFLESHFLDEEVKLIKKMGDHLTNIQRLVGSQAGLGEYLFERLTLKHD
Method in brief: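 10 uM horse-spleen apoferritin + 1-AMA (50% saturated, PBS); cpd pin-transferred, 10 min RT. Ex 380/Em 535 nm endpoint. Activity normalized between free 1-AMA and 1-AMA/apoferritin; 4-parameter Hill fit of concentration-response.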

[16] = Cell Viability - LYMP1-002 - Assay at 24 hr (AID 993)
Method in brief: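 Acute toxicity is measured as concentration-dependent loss of cellular ATP in a human lymphoblastoid line (Coriell LYMP1-002) after 24 h treatment in complete medium. ATP is quantified by luciferase luminescence and AC50 derived by Hill modelling.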

[17] = Cell Viability - LYMP1-002 - Assay at 40 hr (AID 994); note: nearly all actives have a fitted effect of over 60% in size
Method in brief: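 Cells are plated at 2500 per well and rested 5 hr at 37 C. Compounds are added and incubated 40 hr at 37 C. CellTiter-Glo reagent is added for 30 min at room temperature before luminescence is read.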

[18] = qHTS Assay for Identification of Small Molecule Inducers of Hypoxia Response (AID 2120; active = well fitted curve in the direction sought with a large enough effect in the signal ratio, with a control signal flat, not every such curve was filed as active; the % refers to the signal ratio)
Method in brief: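 Cell-based qHTS for reporter induction: hypoxia response element controlled beta-lactamase in ME-180 cells. Compounds incubated 17 h at 37 degrees C; activity from blue/green (460/530 nm) ratio, inducers ranked by AC50.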

[19] = qHTS Assay for Lipid Storage Modulators (AID 1519; calls by dose curve); conditions: Drosophila S3 cells, BODIPY lipid droplet/cell ratio, laser cytometry, cells loaded with oleic acid; for activity change, negative = inhibition: at 57.5 µM (top of the series)
Method in brief: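 Cells seeded at 5,000 per well were treated with compounds over a concentration series and loaded with oleic acid (400 uM, as added). Lipid droplet fluorescence (488 nm excitation, 500-530 nm channel) was read by laser-scanning cytometry and normalized to 20 uM Triacsin C.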

[20] = qHTS Assay for Modulators of Human Peripheral Myelin Protein 22 (PMP22) Expression/Activity (AID 1967; active = well fitted curve in the direction sought with a large enough effect in the signal ratio; the % refers to the signal ratio)
Method in brief: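 Mouse MSC80 Schwann line, Pmp22 promoter–CBG68 reporter, EF-alpha–CBR internal control. 24h compound exposure, 37 °C/5% CO2, DMEM + 10% FBS. Readout: corrected green/red luminescence ratio, normalized to untreated cells; concentration-response curves fitted and classified.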

[21] = measured here: cell count channel max response
[22] = measured here: lipid channel max response

With `c1ccc(CCCN2CCN(CCOC(c3ccccc3)c3ccccc3)CC2)cc1` the outcome [1] was “inactive”, the outcome [2] was “inactive” and the outcome [3] was “inactive”. The Potency [4] was “inactive”, the Potency [5] was “inactive” and the Potency [6] was “inactive”. The Potency [7] was 4.47 µM (active), the Potency [8] was 7.08 µM (active) and the Potency [9] was 11.2 µM (active). For the same compound, the Potency [10] was 10 µM (active), the Potency [11] was 8.91 µM (active) and the Potency [12] was 3.16 µM (active). The Potency [13] was 7.94 µM (active).
In the case of `CC(C)NC(C)Cc1ccc(I)cc1` (centres undefined), the outcome [14] is reported as “inactive”, the Potency [4] is reported as 39.8 µM (active) and the Potency [5] is reported as “inactive”. The Potency [6] was “inactive”, the Potency [7] was 10 µM (active) and the Potency [8] was 11.2 µM (active). For the same compound, the Potency [12] was 7.08 µM (active) and the outcome [15] was “inactive”.
With `CCOP(=O)(NC(C)C)Oc1ccc(SC)c(C)c1` (centres undefined) the Potency [16] was “inactive”, the Potency [17] was “inactive” and the outcome [18] was “inactive”.
For `CNCCc1ccc(O)c(O)c1`, the outcome [1] was “inactive”, the outcome [2] was “inactive” and the outcome [3] was “inactive”. The Potency [4] was “inactive”, the Potency [5] was “inactive” and the Potency [6] was “inactive”. The Potency [8] was 8.91 µM (active), the Potency [9] was 12.6 µM (active) and the Potency [12] was 10 µM (active). For the same compound, the outcome [15] was “inactive”.
In the case of `Cc1cc(O)ccc1Cl`, the Potency [16] is reported as “inactive”, the Potency [17] is reported as “inactive” and the activity change, negative = inhibition [19] is reported as 8.09% (inactive). For the same compound, the max response [19, 21] was -7.09%, the max response [19, 22] was 5.53% and the outcome [18] was “inactive”.
For `CCC(=O)OC1CCC2C3CCC4=CC(=O)CC[C@@]4(C)C3CC[C@]12C` (some centres undefined), the activity change, negative = inhibition [19] was 11.4% (inactive), the max response [19, 21] was 4.67% and the max response [19, 22] was 18.5%.
With `CC(=O)NCCc1c[nH]c2ccccc12` the outcome [1] was “inactive”, the outcome [2] was “inactive” and the outcome [3] was “inactive”. The outcome [14] was “inactive”, the Potency [4] was “inactive” and the Potency [5] was “inactive”. For the same compound, the Potency [6] was “inactive”, the Potency [8] was “inactive” and the Potency [9] was “inactive”. For the same compound, the Potency [10] was “inactive”, the Potency [11] was “inactive” and the Potency [13] was “inactive”. For the same compound, the outcome [20] was “inactive” and the outcome [15] was “inactive”.
For `CN[C@@H](C)[C@H](O)c1ccccc1`, the activity change, negative = inhibition [19] was -15% (inactive), the max response [19, 21] was -49.5% and the max response [19, 22] was -56.7%. For the same compound, the Potency [4] was “inactive”, the Potency [5] was “inactive” and the Potency [6] was “inactive”. The Potency [7] was 12.6 µM (active), the Potency [8] was 10 µM (active) and the outcome [15] was “inactive”.
In the case of `C#CC1(O)CCC2C3CCC4=CC(=O)CCC4(C)C3CCC21C` (centres undefined), the activity change, negative = inhibition [19] is reported as 2.45% (inactive), the max response [19, 21] is reported as 10.4% and the max response [19, 22] is reported as 15.6%.
For `Cc1nc(-c2ccc(-c3ccc(C(=O)N4CCc5cc6c(cc54)C4(CCN(C)CC4)CO6)cc3)c(C)c2)no1`, the outcome [1] was “inactive”, the outcome [2] was “inactive” and the outcome [3] was “inactive”. The Potency [4] was “inactive”, the Potency [5] was “inactive” and the Potency [6] was “inactive”. For the same compound, the Potency [7] was 5.01 µM (active), the Potency [8] was 11.2 µM (active) and the Potency [9] was 12.6 µM (active). The Potency [10] was 11.2 µM (active), the Potency [11] was 8.91 µM (active) and the Potency [12] was 10 µM (active). For the same compound, the Potency [13] was 11.2 µM (active).
In the case of `CCCN(CCC)C1CCc2ccc(O)cc2C1` (centres undefined), the outcome [14] is reported as “inactive”, the Potency [4] is reported as “inactive” and the Potency [5] is reported as “inactive”. The Potency [7] was 8.91 µM (active), the Potency [8] was 11.2 µM (active) and the Potency [10] was 10 µM (active). The Potency [12] was 7.94 µM (active), the Potency [13] was 11.2 µM (active) and the outcome [20] was “inactive”. The outcome [15] was “inactive”.
In the case of `CN(C)NC(=O)CCC(=O)O`, the Potency [16] is reported as “inactive”, the Potency [17] is reported as “inactive” and the outcome [18] is reported as “inactive”.
With `COc1ccc(C(c2ccc(OC)cc2)C(Cl)(Cl)Cl)cc1` the Potency [16] was “inactive”, the Potency [17] was “inactive” and the activity change, negative = inhibition [19] was 6.03% (inactive). The max response [19, 21] was 12.8%, the max response [19, 22] was 30.2% and the outcome [18] was “inactive”.
With `O=C(O)CCCOc1ccc(Cl)cc1Cl` the activity change, negative = inhibition [19] was 4.8% (inactive), the max response [19, 21] was 15.4% and the max response [19, 22] was 22.4%.
